# Source: PubChem (National Center for Advancing Translational Sciences (NCATS))
# The list is not random: actives were taken first. Their share in the collection is about 9.4%.
# ALDH1A1 block = ALDH1A1 (human) enzyme inhibition. P00352. Purified ALDH1A1, NADH fluorescence, propionaldehyde substrate. Potency, µM (titrated, usually from 75.3 µM), actives largely listed as inhibitors. 220,000 compounds, 7.3% hits. AID 1030; active = well fitted inhibition curve with a large enough effect, not every such curve was filed as active; inconclusive = small, poorly fitted or top-dose-only effect, or another doubt; inactive = no such curve, though single readings can be large or run the other way
# HttQ103 aggreg = mutant huntingtin aggregation inhibition. 220,000 compounds, 1.1% hits. Potency, µM (series often up to 46.1 µM), actives largely listed as inhibitors. AID 1688. PC12 HttQ103-GFP aggregates, Acumen cytometry, 40 h; note: nearly all actives have a fitted effect of over 60% in size
#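 Huntingtin Q103 exon 1–GFP aggregates in induced PC12 cells (100 nM tebufenozide) were quantified by cytometry from lysates, with compounds dosed in titration.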
# HPGD block = HPGD (human) dehydrogenase inhibition; 150,000 compounds, 4.3% hits; P15428; Potency, µM, actives largely listed as inhibitors; AID 894; purified HPGD, NADH fluorescence kinetic, PGE2 substrate; active = well fitted inhibition curve with a large enough effect, not every such curve was filed as active; inconclusive = small, poorly fitted or top-dose-only effect, or another doubt; inactive = no such curve, though single readings can be large or run the other way
# Target sequence (P15428 whole entry, looked up): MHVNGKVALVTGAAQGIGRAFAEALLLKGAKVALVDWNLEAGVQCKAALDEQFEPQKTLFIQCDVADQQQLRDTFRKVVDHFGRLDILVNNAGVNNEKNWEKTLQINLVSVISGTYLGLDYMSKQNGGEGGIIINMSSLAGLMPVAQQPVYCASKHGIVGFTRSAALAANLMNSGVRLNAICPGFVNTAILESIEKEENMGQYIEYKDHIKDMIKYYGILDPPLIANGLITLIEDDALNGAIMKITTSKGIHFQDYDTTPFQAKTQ
#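 20 nM HPGD preincubated 15 min at room temperature with compound in 50 mM Tris-HCl pH 8, 0.01% Tween 20. Started with 1 mM NAD+ and 30 uM prostaglandin E2; NADH fluorescence (360/450 nm) read 5 times over 30-s intervals, last minus first.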
# IMPase cell inh = membrane-permeable compound that blocks inositol monophosphatase. P97697. 120,000 tested, under 10 active. CHO-M1 cells, IP1 accumulation, HTRF TR-FRET ratio. inhibition (IP1 accumulation), % at 46.1 µM; active = well fitted curve in the direction sought with a large enough effect in the signal ratio, not every such curve was filed as active; inconclusive = small, poorly fitted or top-dose-only effect, or a change in a side signal; inactive = no such curve, though single readings can be large or run the other way; the % refers to the signal ratio;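 note: cells stimulated with carbachol in lithium chloride buffer; higher means more IMPase inhibition seen as more IP1 and lower FRET ratio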
# Target sequence (P97697 whole entry, looked up): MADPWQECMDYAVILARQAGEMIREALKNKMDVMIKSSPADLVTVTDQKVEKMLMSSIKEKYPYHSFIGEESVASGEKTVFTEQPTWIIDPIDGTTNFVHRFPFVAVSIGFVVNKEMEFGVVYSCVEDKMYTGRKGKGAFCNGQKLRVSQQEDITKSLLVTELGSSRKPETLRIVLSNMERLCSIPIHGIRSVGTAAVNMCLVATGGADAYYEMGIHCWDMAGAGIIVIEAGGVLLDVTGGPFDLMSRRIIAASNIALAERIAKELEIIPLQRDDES
#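 Seeded CHO-M1 cells were dosed with compound at up to 46 uM, stimulated with carbachol for 30 min, then lysed in IP-One detection reagents. Higher IP1 lowers the TR-FRET signal.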
# HTT cytoprotect = Huntington cell model cytoprotection by ATP luminescence. PC12 HTT-Q103 induced, cytoprotection, ATP luminescence, 40 h. Potency, µM (titrated, usually from 56.4 µM), most hits filed as activators. 230,000 compounds, 0.14% hits; note: nearly all actives have a fitted effect of over 45% in size
#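 Huntington model: PC12 line, ecdysone-inducible HTTQ103 exon1–GFP, tebufenozide 100 nM. Test articles in a dose series. Endpoint luminescence from cellular ATP.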
# IMPase Li inh = cell-permeable IMPase inhibitors with lithium potentiation; CHO-M1 cells, IP1 TR-FRET (IP-One), carbachol + lithium; Potency, µM (series often up to 59.4 µM), hits mostly inhibitors; 210,000 compounds, 0.35% hits;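 note: IP1 builds up when IMPase is blocked and the TR-FRET signal falls; nearly all actives have a fitted effect of over 50% in size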
#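 CHO-M1, 2000 cells/well, 16–30 h culture; cpd + low Li+, 30 min 37C; lysis with d2-IP1/Eu-anti-IP1 Ab, 10 min RT; TR-FRET 665/620 ratio and 620 channel; AC50 via Hill.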
# A number is an active result; i = inactive; ? = inconclusive; nt = no result shown; [ ] = another dose, or the depositor's remark. Unless noted, calls come from the whole dose curve; as a rule, active = well fitted curve in the direction sought with a large enough effect; inconclusive = small, poorly fitted or top-dose-only effect, or another doubt; inactive = no such curve, though single readings can be large; an effect the other way counts as inactive or inconclusive.
SMILES,ALDH1A1 block,HttQ103 aggreg,HPGD block,IMPase cell inh,HTT cytoprotect,IMPase Li inh
CCC(CC)C(=O)Nc1cccc(S(=O)(=O)c2cccc(NC(=O)C(CC)CC)c2)c1,i,i[9.22 µM],i,i,i,11.2µM
NCCOB(c1ccccc1)c1ccccc1,?,nt,i,i,i,i
C=C(C[C@]1(C(=O)OC)CC2(CC=C(C)C)C(=O)C(C(=O)CC(C)C)=C(O)C(CC=C(C)C)(C1)C2=O)C(=O)OC (some centres not stated),i,nt,i,nt,?,i
O=C(CNC(=O)c1ccccc1O)N/N=C/c1cc(Br)ccc1OC(=O)/C=C/c1ccco1,?,2.5µM,nt,nt,i,i
CCC1CCCCN1C(=O)COc1cc(=O)n(C)c2ccccc12 (configuration not stated),?,i,?,i,i,i
Cc1ccc(C(=O)Nc2ccc3oc(-c4ccncc4)nc3c2)c(Cl)c1,nt,nt,nt,i,nt,nt
CCOC(=O)C(CC)Sc1nc2c(c(=O)[nH]c(=O)n2C)n1C/C=C(/C)Cl (configuration not stated),3.5µM,i,4µM,i,i[10 µM],i
Cc1c(Cl)c(S(N)(=O)=O)cc2c1=NC=NS=2(=O)O,i[13.5 µM],nt,i,nt,i[10 µM],i
CC(C)n1cc(C(=O)c2ccccc2O)cc(C#N)c1=O,i,i,nt,nt,i,i
CC1CN(S(=O)(=O)c2cccc(C(=O)OCC(=O)Nc3ccc4c(c3)OCO4)c2)CC(C)O1 (configuration not stated),11.2µM,i,i,i,i,i
Nc1nnc(CCOc2ccccc2Cl)s1,i,?,i,i,i[10 µM],i
[O-]/C(=C(\C(=S)NCc1ccc2c(c1)OCO2)[n+]1ccccc1)c1ccc(Cl)s1,16µM,i,nt,nt,i,i
N=C1C(=O)OCC1c1ccccc1NC(=O)Nc1ccccc1 (configuration not stated),i,i,nt,nt,nt,i
CCOC1=C/C(=C/c2c(N)n3nc(-c4ccccc4)sc3nc2=O)C=CC1=O,?,i,nt,nt,i,i
COc1ccc(Cl)cc1-n1c(C)cc(C(=O)O)c1C,?,i,12.6µM,i,i[10 µM],i
COCCCNS(=O)(=O)c1ccc(SC)cc1,?,i,i,nt,i[10 µM],i
O=C(N=c1ccn(-c2nc3ccccc3nc2NS(=O)(=O)c2ccc(Cl)cc2)cc1)c1ccccc1Cl,0.63µM,i[9.22 µM],nt,nt,i[10 µM],nt
Cc1oc2c(cc(NS(=O)(=O)c3ccc(Br)cc3)c3ccccc32)c1C(=O)OCc1ccccc1,nt,nt,nt,i,nt,nt
Cc1ccc(S(=O)(=O)c2nc(-c3cccc(Br)c3)oc2N2CCCCCC2)cc1,nt,nt,nt,i,nt,nt
Cc1ccc(C(=O)OC(C(=O)Nc2ccc(Cl)cc2C(F)(F)F)c2ccccc2)cc1 (configuration not stated),i,i,i,nt,i[10 µM],i
O=C(CCc1c[nH]c2ccccc12)NC1CC1,i,?,15.8µM,i,?,i
O=C(NC(=S)Nc1ccccc1N1CCCC1)c1ccc(-c2cccc([N+](=O)[O-])c2)o1,22.4µM,?,25.1µM,i,i,i
Cn1cccc1C(=O)N1CCC2(CCCN(C(=O)Nc3ccccc3)C2)CC1,i,nt,i,nt,i,i
Cc1nc(NS(=O)(=O)c2ccc(Cl)s2)c2c3c(sc2n1)CCCC3,nt,i[9.22 µM],nt,nt,i[10 µM],nt
COc1ccc(N2CCN(C3(c4ccccc4)C(=O)c4ccccc4C3=O)CC2)cc1,nt,nt,nt,i,nt,nt
SMILES,ALDH1A1 block,HttQ103 aggreg,HPGD block,IMPase cell inh,HTT cytoprotect,IMPase Li inh
CCOc1ccc2c(O)csc2c1,25.1µM,i,i,i,i[10 µM],i
CCOc1ccc(C(=O)NCC(=O)OCc2cc(C(C)=O)ccc2OC)cc1,3.5µM,?,i,i,i[10 µM],i
Cc1ccccc1-c1nnc(NC(=O)c2ccc(N3C(=O)CCC3=O)cc2)s1,?,i,i,nt,nt,i
O=C(CSc1ncnc2[nH]ncc12)Nc1cccc(Oc2ccccc2)c1,20µM,i,nt,nt,i,i
Cc1ccc(C(=O)CCNc2ccc(Cl)cc2)o1,4µM,?,i,i,i,i
COc1ccc(-c2[nH]ncc2-c2nc(C)cs2)c(O)c1,i,i,nt,nt,i,i
O=C(Cn1cnc2sc(-c3ccccc3)cc2c1=O)NCc1ccco1,?,i,16µM,i,i[1.9 µM],i
Cc1ccc(-c2csc3nnc(SCC(=O)N4CCN(Cc5ccccc5)CC4)n23)cc1,14.1µM,i,i,?,i,i
CCOC(=O)c1ccc(CC(=O)c2ccc(O)c(O)c2O)o1,10µM,i[9.22 µM],nt,nt,i[10 µM],i
COc1ccc(C(=O)C2CCCN(Cc3c(C)[nH]c4ccccc34)C2)c(OC)c1 (configuration not stated),25µM,35µM,nt,nt,i[10 µM],i
CCn1c(=O)c(-c2ccccc2)c(O)c2ccccc21,i,i[9.22 µM],i,i,i,i
CC1(C)Cc2ccccc2-c2nc3n(c(=O)c21)CCS3,i,i[9.22 µM],nt,nt,i[10 µM],i
CCCCCCCC/C=C\CCCCCCCC(=O)OCC(CO)OC(=O)CCCCCCC/C=C\CCCCCCCC (configuration not stated),i,nt,i,nt,i,i
C(=N\n1cnc2ccccc21)/c1cccnc1,i,i,i,i,i,i
CCN(CC)c1ccc(C=C2C(=O)OC3(CCCC3)OC2=O)cc1,0.71µM,i,?,i,?,i
Cc1ccc2nc(-c3ccncc3)c(Nc3ccc(C(C)C)cc3)n2c1,nt,nt,nt,i,nt,nt
COc1cc2c(C#N)c(N3CCN(c4ccccc4OC)CC3)nc(N)c2c(N)n1,?,11µM,?,i[1.84 µM],i[10 µM],i
Cc1ccc2nc(C)c(C(=O)NN=C3CCCCCC3)n2c1,7.9µM,i[9.22 µM],nt,nt,i[10 µM],i
CCc1sc(/C=C(/C#N)C(N)=S)cc1[N+](=O)[O-],2.2µM,i,nt,nt,i,i
O=C(c1ccc(Cl)cc1)N1CCN(c2cc(=O)[nH]nc2-c2ccccc2)CC1,i,i,i,i,i,i
CCOC(=O)C1=C(N)OC2=C(C(=O)CC(C)(C)C2)C1c1ccoc1 (configuration not stated),25µM,i,i,i,i[10 µM],i
CC(Nc1cc(N2CCCC2)ccc1[N+](=O)[O-])c1ccccc1 (configuration not stated),?,i,i,i,i,i
COc1ccc(C(=O)N2CCC[C@@]3(CCN(Cc4cc(C(F)(F)F)cc(C(F)(F)F)c4)C3)C2)cc1,i,nt,i,nt,i,i
O=C(/C=C\c1cccs1)c1c(O)ccc2ccc(=O)oc12,?,11µM,?,nt,i[10 µM],i
Cc1csc2c(=O)sc(NC(=O)c3cccs3)nc12,nt,i[9.22 µM],nt,nt,i[10 µM],nt
